Fluorescence intensity data for 59 molecules are collected here from PubChem BioAssay AID624483 (NMMLSC, 2012).

SMILES strings stand for the structures. The campaign covered roughly 360,000 compounds. About 11,000 (3.1%) were called active. Roughly 2% stayed inconclusive and do not appear here. Cut-off read from the data, not from the text of the source: active = fluorescence intensity above about 16000; inconclusive = no clear call, values can overlap the other calls; inactive = below that. Shown is part of a subset that was picked to be rich in actives.

The nature of the test: counter-screen for toxin protease inhibitors: compound fluorescence, primary screen, artefact control for toxin protease inhibitor project, biochemical, multiplex microsphere, HTS (AID 624483). To be noted: compound autofluorescence counterscreen, microsphere flow cytometry; stronger effect = higher value.
Turning to `Nc1ncnc2c1ncn2[C@@H]1O[C@H](C(=O)NS(=O)(=O)c2c(Cl)nc3sccn23)[C@@H](O)[C@H]1O`, the fluorescence intensity is 3980 (inactive).
The result for `CCCCN1CC(N2CCN(Cc3cccc(C)c3)CC2)CS1(=O)=O` (centres undefined) reads 6580 (inactive); that for `CCOC(=O)N1CCN(c2c(NCCCN3CCCC(C)C3)c(=O)c2=O)CC1` (centres undefined), 4370 (inactive); that for `CCCCN(C=O)c1c(CC)nc2c(OCc3ccccc3C(=O)OC)cccn12`, 4040 (inactive).
The result for `COc1cc(CO)c(C2(CO)CCCC2)cc1OC` reads 2910 (inactive); that for `Cc1sc(NC(=S)NC(=O)c2cccs2)nc1-c1ccc(CC(C)C)cc1`, 19900 (active); that for `COc1ccc(N(Cc2cc3ccc(C)cc3[nH]c2=O)S(=O)(=O)c2ccccc2)cc1`, 4310 (inactive).
The result for `Cn1ncc2c(Nc3cccc4ccccc34)ncnc21` reads 3210 (inactive).
On to `CCn1c(=N)c(S(=O)(=O)c2ccc(F)cc2)cc2c(=O)n3ccccc3nc21`, for which the fluorescence intensity was 2990 (inactive).
The result for `CCOc1ccc(C)cc1S(=O)(=O)NC1CCCCCC1` reads 5960 (inactive).
As for `CCCC(=O)N1CCC1(C)C(=O)NS(=O)(=O)c1ccc(Cl)cc1` (centres undefined), the figure is 2920 (inactive); as for `CC(C)(C)NC(=O)c1cc(NC(=O)c2ccco2)cc(NC(=O)c2ccco2)c1`, 3040 (inactive).
As for `CCOC(=O)c1c(-n2cnnn2)sc(C)c1C`, the figure is 20300 (active); as for `CCOC(=O)c1cc2c(ccn2C)n1CC(=O)N1CCC(C)CC1`, 4040 (inactive); as for `O=C(O)CN(Cc1ccco1)S(=O)(=O)c1ccccc1`, 3010 (inactive).
On to `CCC(=O)OCc1c(C(F)(F)F)nn(C)c1Oc1cccc(C(F)(F)F)c1`, for which the fluorescence intensity was 18100 (active).
As for `Cc1cccc(C)c1NC(=O)CN1C(=O)C(C)Oc2ccccc21` (centres undefined), the figure is 4620 (inactive).
As for `CCOc1ccc(-c2n[nH]c(=S)n2/N=C/c2cc3c(cc2[N+](=O)[O-])OCO3)cc1`, the figure is 7340 (inactive).
As for `CCc1cc(Br)ccc1NC(=O)C1CCCO1` (centres undefined), the figure is 10900 (inactive); as for `c1ccc(C[C@H]2CNCCN2CCC23CC4CC(CC(C4)C2)C3)cc1`, 3210 (inactive); as for `CC(C)Oc1ccc(/C=N/NC(=O)c2nnn(-c3nonc3N)c2CN(C)C2CCCCC2)cc1`, 6000 (inactive).
Take `CC(C)CCN1NC2(CCC(C)CC2)NC1=S` (centres undefined): the fluorescence intensity is 3830 (inactive).
The result for `Cn1c(=O)c2c(nc(N3CCCCCC3)n2CC(O)COc2ccc(Cl)cc2)n(C)c1=O` (centres undefined) reads 21800 (active); that for `CCOC(=O)Nc1ccc2c(c1)N(C(=O)CCCl)c1ccccc1[S@]2=O`, 4240 (inactive); that for `O=C(CCc1nc2sc3c(c2c(=O)[nH]1)CCCC3)NCC(=O)Nc1ccccc1Br`, 3820 (inactive).
As for `O=C1c2cccc3c([N+](=O)[O-])ccc(c23)C(=O)N1CC1CCCO1` (centres undefined), the figure is 3530 (inactive).
`COc1cccc(CNC(=O)[C@@H]2CCCN2C(=O)[C@@H]2CCCN2C(=O)c2ccccc2)c1`: the fluorescence intensity is 6440 (inactive).
As for `c1ccc(-c2nnc(SCc3nc4ccccc4[nH]3)o2)cc1`, the figure is 18800 (active); as for `O=C1NC[C@@H](CCCCN2CCN(CCc3ccc(O)cc3)C(=O)C2=O)N(CC2CCCCC2)C1=O`, 6050 (inactive); as for `CN(C)/C=C/C(=O)c1ccccc1F`, 4920 (inactive).
`N[C@@H](Cc1ccccc1)C(=O)N1CCOCC1`: the fluorescence intensity was 3920 (inactive).
The result for `Cc1ccc(S(=O)(=O)N(C)c2ccc(C(=O)NCC3(N(C)C)CCCCC3)cc2)cc1` reads 5740 (inactive); that for `COc1cc(Cl)c(C)cc1NC(=O)CSc1nnc(-c2cccnc2)n1Cc1ccco1`, 20700 (active).
The result for `O=c1c2ccccc2nc(CBr)n1-c1ccc(Cl)cc1` reads 3850 (inactive); that for `Cc1ccc2nc(-c3ccc(SCC(=O)Nc4cc(C)on4)nc3)[nH]c2c1`, 2760 (inactive); that for `CC(C)c1cccc(C(C)C)c1Nc1cn[nH]c1`, 6170 (inactive).
For `O=S1(=O)CC(N2CCN(Cc3ccccc3F)CC2)CN1Cc1cn(Cc2ccccc2)nn1` (centres undefined), the fluorescence intensity was 5590 (inactive).
For `CCn1c(CNc2ccc(OC)cc2)nnc1SCC(=O)c1ccc(OC)cc1`, the fluorescence intensity is 3090 (inactive).
The result for `CC(C)Cn1cc(-c2cncc3nccn23)cn1` reads 4100 (inactive).
On to `CCCOc1ccc(-c2nc(N)n[nH]2)cc1`, for which the fluorescence intensity was 16700 (active).
The result for `COC(=O)c1ccc(S(=O)(=O)N2CCc3ccccc3C2)cc1` reads 3480 (inactive); that for `COc1ccc(OC)c(C(=O)c2coc3ccc(OC)cc23)c1`, 2950 (inactive).
The result for `COC(=O)Cc1nc2c(N)nc(N)nc2[nH]c1=O` reads 4130 (inactive); that for `CC(=O)Nc1cccc(Nc2ccc(C#N)cc2)c1`, 6880 (inactive); that for `Cc1ccc(S(=O)(=O)NCc2nc3ccccc3c(=O)n2N)cc1`, 23000 (active).
`Cc1ccc(S(=O)(=O)N(C)C2(C)CCS(=O)(=O)C2)cc1` (centres undefined): the fluorescence intensity was 21400 (active).
As for `O=C(CSc1nnc(-c2ccc(NS(=O)(=O)c3ccccc3)cc2)o1)NCC1CCCO1` (centres undefined), the figure is 3540 (inactive).
As for `Nc1cccc(-c2cncc(N3CCN(Cc4ccccn4)CC3)n2)c1`, the figure is 3020 (inactive); as for `COc1ccccc1NC(=O)CSc1nc2sc3c(c2c(=O)n1-c1ccccc1)CCN(C)C3`, 7290 (inactive).
As for `CCOC(=O)C1=C(CC)OC(N)=C(C#N)C1c1ccc(F)cc1F` (centres undefined), the figure is 2060 (inactive); as for `Cc1ccccc1-n1c(C)cc(/C=C2\NC(=O)NC2=O)c1C`, 17400 (active); as for `O=S1(=O)CC(N2CCSCC2)CN1Cc1cn(Cc2cccc(Cl)c2)nn1` (centres undefined), 5080 (inactive).
As to `CCOc1ccc(NC(=O)c2cccc3c2C(=O)N(CC2CCCO2)C3)cc1` (centres undefined), the fluorescence intensity is 6080 (inactive).
As for `CC(C)(C)C(=O)N(Cc1ccccc1)c1ccccn1`, the figure is 4430 (inactive).
The result for `O=C(NC(=S)Nc1cccc(-c2ccc(CO)o2)c1)c1cccs1` reads 4550 (inactive); that for `CC(=O)NC(=S)NNC(=O)c1ccc(Br)cc1`, 4310 (inactive).
`Clc1ccc2c(c1)C1=C(C(c3ccncc3)O2)C(c2ccc(Br)cc2)n2ncnc2N1` (centres undefined): the fluorescence intensity is 16600 (active).
Take `CCN(CC)CCNc1nc(-c2ccc(OC(F)F)cc2)c(C)s1`: the fluorescence intensity was 4700 (inactive).
The result for `COc1ccc(-c2noc(CSc3ccc(C)cc3)n2)cc1` reads 24000 (active).
